Measured values taken from PMC4336329 (PLoS ONE, 2015).
Out of some 310,000 compounds screened, about 14,000 (4.5%) showed an effect of 50% or more. The effect is printed as a negative number. Many of the other results were omitted from the sample, so strong results are more common in it than they were.
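Also: peak tail current of the secondary pulse compared with the same well before compound.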

What follows are compounds tested against human ether-à-go-go-related gene (hERG) potassium channel (human, UniProt Q12809) (assay: primary screen, population patch clamp on CHO cells stably expressing hERG; higher = less effect of the substance).
human ether-à-go-go-related gene (hERG) potassium channel, sequence (Q12809 whole entry, looked up): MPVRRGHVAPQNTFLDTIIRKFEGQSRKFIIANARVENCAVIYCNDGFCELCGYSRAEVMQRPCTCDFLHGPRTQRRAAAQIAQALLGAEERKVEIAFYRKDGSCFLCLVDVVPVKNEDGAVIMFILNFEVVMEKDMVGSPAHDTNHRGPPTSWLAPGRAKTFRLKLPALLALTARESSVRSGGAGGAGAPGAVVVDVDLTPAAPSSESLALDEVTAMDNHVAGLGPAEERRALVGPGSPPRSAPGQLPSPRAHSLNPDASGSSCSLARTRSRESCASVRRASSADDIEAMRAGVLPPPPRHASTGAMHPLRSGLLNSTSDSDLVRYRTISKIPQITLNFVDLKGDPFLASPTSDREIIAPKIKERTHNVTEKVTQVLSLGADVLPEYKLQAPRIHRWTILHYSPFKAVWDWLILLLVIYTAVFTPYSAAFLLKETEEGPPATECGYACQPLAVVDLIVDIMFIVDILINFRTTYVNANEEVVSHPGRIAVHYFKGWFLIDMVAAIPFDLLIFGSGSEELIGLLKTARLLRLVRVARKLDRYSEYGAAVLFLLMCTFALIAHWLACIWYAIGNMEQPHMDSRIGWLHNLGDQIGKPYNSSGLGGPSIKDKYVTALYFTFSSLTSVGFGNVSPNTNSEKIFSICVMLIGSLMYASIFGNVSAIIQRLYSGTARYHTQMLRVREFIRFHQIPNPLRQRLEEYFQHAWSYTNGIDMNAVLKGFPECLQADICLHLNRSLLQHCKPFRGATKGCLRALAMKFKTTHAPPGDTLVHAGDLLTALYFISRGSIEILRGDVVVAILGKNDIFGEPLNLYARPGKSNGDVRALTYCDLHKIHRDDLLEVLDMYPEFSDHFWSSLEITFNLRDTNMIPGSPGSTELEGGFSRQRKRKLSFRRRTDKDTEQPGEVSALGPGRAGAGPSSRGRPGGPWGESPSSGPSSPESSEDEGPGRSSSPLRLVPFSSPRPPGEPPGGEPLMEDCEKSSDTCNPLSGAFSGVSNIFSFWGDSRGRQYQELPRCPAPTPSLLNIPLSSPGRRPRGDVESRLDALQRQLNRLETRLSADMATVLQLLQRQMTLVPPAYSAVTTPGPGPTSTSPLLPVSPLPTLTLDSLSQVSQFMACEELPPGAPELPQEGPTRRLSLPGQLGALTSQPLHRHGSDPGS
For `CN(CCC(=O)Nc1ccc(Cl)cc1)Cc1ccccc1.Cl`, the “hERG current change (%, negative = inhibition) at 10uM” value was -39.9%.
In the case of `CC1CCN(c2ccc(C(=O)N3CCOCC3)cc2[N+](=O)[O-])CC1`, the “hERG current change (%, negative = inhibition) at 10uM” value is reported as -0.762%.
For `Cn1cc(C2=C(c3ccc(Cl)cc3Cl)C(=O)NC2=O)c2ccccc21`, the “hERG current change (%, negative = inhibition) at 10uM” value was 33%.
For `COc1cc(/C=C/C(=O)Nc2ccc(C)cc2)cc(OC)c1OC`, the “hERG current change (%, negative = inhibition) at 10uM” value was -2.49%.
For `CC(=O)Nc1ccc(N(C(=O)c2cnccn2)C(C(=O)NC2CCCCC2)c2ccc(F)cc2)cc1` (centres unmarked), the “hERG current change (%, negative = inhibition) at 10uM” value was 0.645%.
In the case of `CCCn1c(NC(=O)c2ccc(C)cc2)nc2ccccc21`, the “hERG current change (%, negative = inhibition) at 10uM” value is reported as -22.8%.
With `O=C(NNC1=Nc2cccc3cccc1c23)c1ccc(Br)cc1` the “hERG current change (%, negative = inhibition) at 10uM” value was 4.78%.
In the case of `Cl.O=C(NC1CCN(Cc2ccccc2)CC1)c1cccc(OC(F)F)c1`, the “hERG current change (%, negative = inhibition) at 10uM” value is reported as -74.1%.
With `COc1ccc(C(=O)C2CCN(C(=S)NCC3CCCO3)CC2)cc1` (centres unmarked) the “hERG current change (%, negative = inhibition) at 10uM” value was -7.23%.
In the case of `CC(SC1=Nc2ccccc2C2CC=NN12)C(=O)NC1(C#N)CCCCC1` (centres unmarked), the “hERG current change (%, negative = inhibition) at 10uM” value is reported as -19.8%.
With `COc1ccc(C(=O)N/N=C/c2ccc(N3CCOCC3)s2)cc1OC` the “hERG current change (%, negative = inhibition) at 10uM” value was 11.6%.
With `CCc1ccc(CN2CCC(n3nccc3NC(=O)c3ccccc3C)CC2)cc1` the “hERG current change (%, negative = inhibition) at 10uM” value was -76.2%.
With `CCCCn1c(SCC(=O)NC2CCCC2)nc2ccccc2c1=O` the “hERG current change (%, negative = inhibition) at 10uM” value was -4.43%.
In the case of `CCCCN(C)CCNC(=O)c1ccc(Cn2c(=S)[nH]c3ccc(Br)cc3c2=O)cc1`, the “hERG current change (%, negative = inhibition) at 10uM” value is reported as -41%.
For `Cc1cc(CN2CCN(CC(=O)Nc3cc(C(F)(F)F)ccc3-n3cncn3)CC2)no1`, the “hERG current change (%, negative = inhibition) at 10uM” value was -69.8%.
In the case of `COc1ccc(CNC(=O)C[C@H]2C(=O)N(CCc3ccccc3)C[C@@H]2Cc2ccccc2)cc1`, the “hERG current change (%, negative = inhibition) at 10uM” value is reported as -53%.
For `COc1cc(O)c(C(CCN2CCCC(C)C2)c2ccc(N(C)C)cc2)c(OC)c1` (centres unmarked), the “hERG current change (%, negative = inhibition) at 10uM” value was -29.5%.
`O=C(CSc1nc2ccc(N3CCOCC3)cc2c(=O)n1CCc1ccccc1)NCC1CCCO1` (centres unmarked) was tested, and the “hERG current change (%, negative = inhibition) at 10uM” value was -47%.
`CCOC(=O)N1CCN(S(=O)(=O)c2ccc(C(=O)N(CCCN(C)C)c3nc4ccc(OC)cc4s3)cc2)CC1.Cl` was tested, and the “hERG current change (%, negative = inhibition) at 10uM” value was -73.5%.
`O=C(N/N=C/c1ccoc1)c1ccccc1Br` was tested, and the “hERG current change (%, negative = inhibition) at 10uM” value was 16.9%.
In the case of `c1ccc(CSc2nnnn2-c2ccccc2)cc1`, the “hERG current change (%, negative = inhibition) at 10uM” value is reported as -3.94%.
For `CCCCOc1ccc(NC(=O)CN2CCN(CC)CC2)cc1.Cl`, the “hERG current change (%, negative = inhibition) at 10uM” value was -15.9%.
With `COCCNC(=O)c1cc(-c2ccccc2)n(Cc2cc(C)no2)n1` the “hERG current change (%, negative = inhibition) at 10uM” value was 0.26%.
`COc1ccc2nc(C)cc(NCc3ccc(F)cc3)c2c1` was tested, and the “hERG current change (%, negative = inhibition) at 10uM” value was -61.6%.
With `NC(=O)c1ccc(N2CCN(c3ccccc3F)CC2)c([N+](=O)[O-])c1` the “hERG current change (%, negative = inhibition) at 10uM” value was -25.5%.
For `COC(=O)c1cc(C(=O)c2ccc(Cl)cc2Cl)cn1C`, the “hERG current change (%, negative = inhibition) at 10uM” value was -16.4%.
With `COc1ccc(-c2nnc(SCc3ccc(C(=O)O)cc3)o2)cc1OC` the “hERG current change (%, negative = inhibition) at 10uM” value was 13.7%.
For `O=C(N/N=C\c1ccc[nH]1)c1cncc(Br)c1`, the “hERG current change (%, negative = inhibition) at 10uM” value was 3.82%.
In the case of `CCC(=O)c1ccc(OCC(O)CN2CCN(c3cccc(C(F)(F)F)c3)CC2)cc1` (centres unmarked), the “hERG current change (%, negative = inhibition) at 10uM” value is reported as -55.2%.
With `CCn1c(SCC(N)=O)nnc1-c1ccco1` the “hERG current change (%, negative = inhibition) at 10uM” value was 3.15%.
With `CC(=O)Nc1ccc(N/C=C/C(=O)c2ccco2)cc1` the “hERG current change (%, negative = inhibition) at 10uM” value was 1.94%.
With `O=S(=O)(NCC(c1ccc2c(c1)OCO2)N1CCOCC1)c1ccc(F)cc1` (centres unmarked) the “hERG current change (%, negative = inhibition) at 10uM” value was -6.81%.
In the case of `Cn1c(CN2CCN(C(=O)c3ccc(F)cc3)CC2)nc2cc([N+](=O)[O-])ccc21`, the “hERG current change (%, negative = inhibition) at 10uM” value is reported as -67.5%.
For `CCN(CC)C(=O)Oc1ccc(Br)cc1C(=O)Nc1ccc(F)c(Cl)c1`, the “hERG current change (%, negative = inhibition) at 10uM” value was 2.76%.
For `CCOC(=O)c1ccc(N2C(=O)CC(C3CCCO3)C2=O)cc1` (centres unmarked), the “hERG current change (%, negative = inhibition) at 10uM” value was -11.2%.
With `O=C(CN1CCN(c2ccc(Cl)cc2)CC1)NCc1ccccc1` the “hERG current change (%, negative = inhibition) at 10uM” value was -51.3%.
For `N=c1n(CCOc2ccccc2)c2ccccc2n1CCN1CCOCC1`, the “hERG current change (%, negative = inhibition) at 10uM” value was -42.9%.
With `O=C(O)CC/C(=N\Nc1ccc([N+](=O)[O-])cc1S(=O)(=O)N1CCOCC1)c1cccs1` the “hERG current change (%, negative = inhibition) at 10uM” value was -9.21%.
For `Cc1oc(-c2ccc(C(F)(F)F)cc2)nc1CN(Cc1ccccn1)C[C@@H]1CCC(=O)N1`, the “hERG current change (%, negative = inhibition) at 10uM” value was -38.2%.
In the case of `COc1ccc(N(CC(=O)N2CCCCC2)S(=O)(=O)c2c(C)nn(C)c2C)cc1`, the “hERG current change (%, negative = inhibition) at 10uM” value is reported as 4.36%.
With `COc1ccc(OC)c(CN2CCC(C(=O)N(C)CCc3ccc(OC)c(OC)c3)CC2)c1.O=C(O)C(=O)O` the “hERG current change (%, negative = inhibition) at 10uM” value was -11.5%.
`O=C(CN1CCN(S(=O)(=O)c2ccc(F)cc2)CC1)Nc1cccc(C(F)(F)F)c1` was tested, and the “hERG current change (%, negative = inhibition) at 10uM” value was -55.5%.
`COc1cc(OC)c(NC(=O)CCNC(=O)Cn2cnc3ccccc3c2=O)cc1Cl` was tested, and the “hERG current change (%, negative = inhibition) at 10uM” value was -0.133%.
`COc1cccc(C(=O)Nc2ccccc2F)c1` was tested, and the “hERG current change (%, negative = inhibition) at 10uM” value was 8.37%.
In the case of `CC(=O)OCCCN1C(=O)c2cccc3cc(Br)cc(c23)C1=O`, the “hERG current change (%, negative = inhibition) at 10uM” value is reported as 4.74%.
For `Fc1cccc(Nc2nc(-c3ccncc3)nc3ccccc23)c1`, the “hERG current change (%, negative = inhibition) at 10uM” value was 15.4%.
For `COc1ccccc1CNC(=O)COC(=O)c1ccc(Cl)c(N)c1`, the “hERG current change (%, negative = inhibition) at 10uM” value was 21.8%.
In the case of `CC(C)CCNC(=O)NC(=O)CSc1nnc(-c2ccccc2Br)o1`, the “hERG current change (%, negative = inhibition) at 10uM” value is reported as -5.73%.
With `O=[N+]([O-])c1ccccc1Oc1ccc(S(=O)(=O)N2CCOCC2)cc1` the “hERG current change (%, negative = inhibition) at 10uM” value was -63.8%.
For `CN(C)CCCN(C(=O)c1ccc(N2C(=O)CCC2=O)cc1)c1nc2c(F)cccc2s1.Cl`, the “hERG current change (%, negative = inhibition) at 10uM” value was -0.103%.
For `Cc1[nH]nc2c1C(c1ccsc1C)C(C#N)=C(N)O2` (centres unmarked), the “hERG current change (%, negative = inhibition) at 10uM” value was 2.25%.
With `COc1ccccc1NC(=O)CSc1ccc2nnc(-c3ccncc3)n2n1` the “hERG current change (%, negative = inhibition) at 10uM” value was -31.3%.
For `CCOC(=O)C1C2C=CC3(CN(Cc4cccs4)C(=O)C13)O2` (centres unmarked), the “hERG current change (%, negative = inhibition) at 10uM” value was 1.73%.
`CCOc1cc(C(=S)N2CCOCC2)ccc1OS(=O)(=O)c1ccccc1` was tested, and the “hERG current change (%, negative = inhibition) at 10uM” value was -10%.
For `CC1CCCN(CCCNC(=O)c2coc3nc4ccccc4nc23)C1` (centres unmarked), the “hERG current change (%, negative = inhibition) at 10uM” value was -5.67%.
`COc1cccc(CNc2nc(-c3cccnc3)nc3ccccc23)c1` was tested, and the “hERG current change (%, negative = inhibition) at 10uM” value was -15.6%.
With `O=C(CN1CCN(S(=O)(=O)c2ccc(F)cc2)CC1)Nc1cc(C(F)(F)F)ccc1Cl` the “hERG current change (%, negative = inhibition) at 10uM” value was -4.15%.
In the case of `COc1ccc(OC)c(CN2CCN(CCc3ccccc3)C(CCO)C2)c1` (centres unmarked), the “hERG current change (%, negative = inhibition) at 10uM” value is reported as -60.6%.
In the case of `Cc1ccccc1OC(C)C(=O)N1CCC(Cc2ccccc2)CC1` (centres unmarked), the “hERG current change (%, negative = inhibition) at 10uM” value is reported as -17.5%.
